About 13,000 (27%) of roughly 48,000 compounds showed an effect of 50% or more. This is one part of the list.
system: Wolbachia pipientis; assay: Anti-Wolbachia Cell-Based Screen; format: functional; design: scale not given: in the data most compounds retested in dose-response had high values; details: 5 µM

Compound	Percent Effect
CCC(=O)N(CC)CCc1nccs1	-20.38%
COCC(=O)N1CCC2(CC1)CC(OC)CO2 (stereo unspecified)	-10.72%
CCc1ncc(C(=O)N(C)Cc2cc(-c3ccncc3)no2)cn1	-12.94%
COc1cc(CN2CCC3(CC2)[C@H](O)C[C@@H]3OCCO)ccc1F	8.427%
CNC(=O)N1CC[C@@H]2CN(CCc3cccc(OC)c3)S(=O)(=O)[C@@H]2CC1	-2.748%
CC(C)N(C)CCNC(=O)N(C)CC1CCOCC1	-11.44%
Cc1nc(N(C)C)nc(C)c1NC(=O)c1ccco1	16.89%
Cc1cnn(CCNCc2c(C)nn(-c3ccccc3)c2C)c1	2.27%
COC(=O)CCN(C)C(=O)c1ccc(-c2cscn2)cc1	-8.458%
C=C(C)COc1cccc(C(=O)N(CC)Cc2noc(C)n2)c1	-33.22%
O=C(CN(Cc1ccco1)C1CC1)N1CCCCCC1	130.6%
Cc1nc(CC(=O)N2CCCCC2c2ccn3ccnc3n2)cs1 (stereo unspecified)	-8.343%
CNc1ccc(CC2CCCN(C(=O)c3cnco3)C2)nn1 (stereo unspecified)	129.2%
CCNC(=O)COc1cc(CC)c2c(C)nn(-c3ccc(C)cc3)c2n1	126.5%
Cc1noc2ncc(C(=O)N3CCCC3c3ccncc3)cc12 (stereo unspecified)	1.131%
CCC(CC)c1cc(CNC(=O)N2CCCC(N(C)C)C2)on1 (stereo unspecified)	-19.35%
CC(C)N(C)C(=O)c1ccc(Cl)c(NC(=O)CCN2C(=O)CCC2=O)c1	-4.274%
O=c1oc(-c2cccs2)nn1CC1(O)CCCCC1	-6.599%
Cc1csc2c(C3CCCN(C(=O)CCn4cncn4)C3)nc(C)n12 (stereo unspecified)	98.48%
CCOCCn1c(=O)[nH]c2cc(C(=O)N(C)Cc3nc(C)c[nH]3)ccc21	-5.58%
Cc1cnn(CC2CN(CCc3ccncc3)CCO2)c1 (stereo unspecified)	-9.167%
Cc1ccc(CNC(=O)CN2CCN(CC(O)C3CC3)CC2)cc1.Cl.Cl (stereo unspecified)	-4.273%
Cc1cccc(Cc2cc(C)nc(C3CCCNC3)c2)c1 (stereo unspecified)	70.21%
C[C@@H]1CN(Cc2cc(C(F)(F)F)ccc2F)CC[C@@]1(O)C1CC1	18.84%
O=C(O)C(F)(F)F.O=C(c1ccco1)N1CCCC2(CCN(c3nncs3)C2)C1 (stereo unspecified)	102.9%
Cc1cnn(CC(C)NCc2ccc(-n3cccn3)cc2)c1 (stereo unspecified)	9.413%

Compound	Percent Effect
COCc1ccccc1C(=O)NCC(O)c1ccccc1F (stereo unspecified)	-8.064%
CC(C)NC(=O)O[C@H]1COCCN(c2nc3ccccc3s2)C1	11.5%
O=C(c1cscn1)N1CCC2(CCN(S(=O)(=O)c3ccccc3)C2)C1 (stereo unspecified)	-2.264%
O=C(O)c1cc(NS(=O)(=O)c2cccc(Cl)c2F)ccc1Cl	-8.503%
CCNC(=O)[C@@H]1C[C@H](NC(=O)c2ccc(C)s2)CN1Cc1ccc(C)o1	103.2%
COc1ccc(-n2cccn2)c(CN2CCOCC(CN(C)C)C2)c1 (stereo unspecified)	-24.66%
Cc1cc(CN(C)C(=O)NCc2ccccn2)no1	9.808%
O=C(CSc1ccc2c(c1)OCCO2)NS(=O)(=O)C1CCCCC1	-3.835%
O=C(NC1CC1)N1Cc2[nH]nc(COc3cccnc3)c2C1.O=C(O)C(F)(F)F	-0.5105%
Cc1cn(CC(=O)NC2CCN(CC3CC3)CC2)c2ccccc12	-11.31%
CCOC(=O)[C@]12CCCN(Cc3ccsc3)C[C@H]1CN(CCOC)C2.O=C(O)C(F)(F)F.O=C(O)C(F)(F)F	-11.63%
COc1ccccc1Oc1ncccc1CNC(=O)C(O)C(F)(F)F (stereo unspecified)	-1.797%
CC(NCc1cccc(COC2CCCC2)c1)c1cnn(C)c1 (stereo unspecified)	126.5%
CC(C)CN1CCCC12CCN(c1nncs1)C2.O=C(O)C(F)(F)F (stereo unspecified)	16.12%
CN(CCCc1cc(-c2cccc(F)c2)n[nH]1)C(=O)CCn1cncn1	11.69%
COc1ccc(CC(=O)N2CCCCC2Cn2cc(C)cn2)cc1F (stereo unspecified)	102.6%
Cc1ncsc1C(=O)N1CCN(Cc2ccccc2)CC1C (stereo unspecified)	4.154%
Cc1csc(N2CCCN(C(=O)C(C(C)C)n3cncn3)CC2)n1 (stereo unspecified)	-4.935%
c1ncn(CCNC2CCCN(Cc3noc(C4CC4)n3)C2)n1 (stereo unspecified)	10.95%
Cn1cc(CN2CCOC3(CCCN(c4cccc(F)c4)C3)C2)cn1.O=C(O)C(F)(F)F.O=C(O)C(F)(F)F (stereo unspecified)	-4.147%
CC(C)N1CCC(c2nccnc2Nc2ncccn2)CC1	97.4%
COc1ccc(C(CN2CCN(C)CC2)Nc2ncccn2)cc1 (stereo unspecified)	-1.255%
COCC(=O)N1CC[C@H]2OCC[C@@]2(c2nc(C)no2)C1	6.759%
O=C(O)C(=O)O.c1cncc(-c2noc(C3CN(Cc4cccs4)C3)n2)c1	13.98%
CCC(CC)(CNC(=O)c1cccn1Cc1cccnc1)N(C)C	-9.831%
COCCOC(=O)N1CCN2C[C@@H](CO)[C@H](c3ccccc3)[C@H]2C1	99.06%

Compound	Percent Effect
O=C(c1ccnnc1)N1CCC2(CCN(c3ccsc3)C2=O)C1 (stereo unspecified)	3.217%
CN1Cc2cc(F)ccc2N(CC(O)C(F)(F)F)CCC1=O (stereo unspecified)	104.4%
O=C(Cn1cnc(-c2ccccc2)cc1=O)Nc1ccncc1	13.41%
CCS(=O)(=O)N1CCc2ccc(NC(=O)Nc3cccc(C)c3)cc21	127.7%
CCc1c(C)nc2n(c1=O)CC(C(=O)Nc1ccccc1C)CS2 (stereo unspecified)	112.9%
CC(=O)N1Cc2ccccc2CC2(CCCCN2C)C1 (stereo unspecified)	130.2%
CNC(=O)c1cccc(C2CNCCN2C(=O)C2CCNCC2)c1 (stereo unspecified)	105.9%
COc1ccc2c(ccn2CC(=O)N2CCCC2Cn2cccn2)c1 (stereo unspecified)	2.808%
Cc1cnn(CC2CCCCN2Cc2nc(N)c3ccccc3n2)c1 (stereo unspecified)	-1.986%
Cc1cccc(C)c1OCCNC(=O)C[S+]([O-])C1CCCC1 (stereo unspecified)	0.9364%
CCCS(=O)(=O)C(C)C(=O)Nc1ccc2oc(C3CC3)nc2c1 (stereo unspecified)	3.211%
CC(=O)N1CCn2c(-c3ccccc3)cnc2C12CCNCC2.O=C(O)C(F)(F)F.O=C(O)C(F)(F)F	-11.86%
CCOc1ccccc1-c1noc(CN(C)Cc2cnn(C)c2)n1	-16.57%
N#Cc1ccnc(N2CCN(CC(O)c3ccc(F)cc3F)CC2)c1 (stereo unspecified)	-23.85%
CCN(Cc1nc(C(C)C)no1)Cc1cccs1	12.81%
Cc1cnn(CCCNC(=O)NCCS(=O)(=O)Nc2ccccc2)c1	96.15%
COC(C)(C)Cn1ccnc1-c1cccc(C(C)N(C)C)c1 (stereo unspecified)	3.994%
COc1cc(NC(=O)N(C)CCC2CC2)ncn1	6.653%
CN1CCN(S(=O)(=O)c2cccc(C#N)c2)c2ccc(F)cc21	4.028%
NC1CCN(C(=O)c2cnc(Cc3c(Cl)cccc3Cl)nc2O)C1 (stereo unspecified)	-9.17%
O=C(CCc1nccs1)N1CCN(c2ccccn2)CC1	104.9%
OCC1(Cc2ccc(Cl)cc2)CCN(Cc2cccnc2)CC1	-27.42%
Cl.c1nc(CCC2CCCN2)cc(N2CCCOCC2)n1 (stereo unspecified)	-10.48%
Cc1nc(C)c(C(=O)N2CCCC(n3ccnc3C)C2)s1 (stereo unspecified)	110.6%
CSCCC(=O)NCc1cc2n(n1)CCCN(C1CCCCC1)C2	170.8%
CS(=O)(=O)c1ccc(CN2CCCCC2c2ccc(F)cc2)cc1 (stereo unspecified)	14.88%

Compound	Percent Effect
N#Cc1cc(NC(=O)c2ccncc2)ccc1N1CCC(O)CC1	-6.115%
O=C(NCCN1CCOCC1)C(OC1CCCC1)c1ccccc1 (stereo unspecified)	1.172%
CC(C)N1CCCC(C(=O)N2CCN(c3nsc4ccccc34)CC2)C1 (stereo unspecified)	104.9%
CC(C)CNC(=O)c1cc2c(s1)CCN2Cc1cccnc1	-6.846%
COc1ccc(CNC[C@@]2(COc3cccnc3)C[C@@H](O)[C@@H](O)C2)cc1.Cl	-5.616%
Cc1cc(-c2cc(N)c(=O)n(CC(=O)NC3CCCCC3)n2)c(C)o1	117.4%
CN(C)c1nc(CNC(=O)NC2CCc3ccccc32)cs1 (stereo unspecified)	14.75%
NC(=O)c1ccc(N2CCN(Cc3cccc4nsnc34)CC2)nc1	-18.45%
Cc1cnc(N2CCO[C@@H]3CC(COCc4cccnc4)C[C@H]32)nc1.O=C(O)C(F)(F)F.O=C(O)C(F)(F)F (stereo partly specified)	79.55%
CCN(Cc1ccc2c(c1)OCO2)C(=O)NC(C)Cn1cccn1 (stereo unspecified)	4.631%
CN(C)C(=O)CO[C@H]1CN(Cc2ccccc2)[C@@H]2CCCO[C@H]12.O=C(O)C(F)(F)F	0.8065%
O=C(O)C(F)(F)F.O=C(c1ccco1)N1CCc2c(COCC3CC3)cncc2C1	-15.15%
CC(Cn1cccn1)NC(=O)Nc1ccccn1 (stereo unspecified)	102.9%
Cc1nccn1-c1cccc(C2CCCN(C3CCCC3)C2)n1 (stereo unspecified)	98.22%
Cc1cc(C)n(C2CCCN(C(=O)CN(C)C3CC3)C2)n1 (stereo unspecified)	-13.37%
CS(=O)(=O)Cc1ccc(OCc2ccc(F)cc2)cc1	-17.41%
O=C(NCCc1ccc(Cl)s1)NCc1nnc2n1CCC2	3.587%
Cc1cncc(C(=O)N2CCC3(CCCN(c4nncs4)C3)C2)c1.O=C(O)C(F)(F)F (stereo unspecified)	-14.05%
CC(C)N(C)C(=O)Cn1ncc(N(C)CCc2ccccc2)cc1=O	-17.71%
COCC1c2nnn(C)c2CCN1C(=O)c1ccc(OC)c(F)c1 (stereo unspecified)	111.1%
O=C(CC1CC1)N1CCC2(CCCN(c3ncccn3)C2)CC1	-10.65%
O=C(Nc1cccc(N2CCN(CC3CC3)CC2)c1)N1CCCC1	0.3876%
Cc1n[nH]c(C2CN(CC(=O)NCc3ccco3)CCO2)n1 (stereo unspecified)	14.88%

From ChEMBL document CHEMBL3988442, “University of Dundee, Small-Polar-MMV Screening Library” (2021)
